± gives the standard deviation of the averaged measurements.
How the values were obtained:
Test in all cases: relative enzymatic activity vs untreated control (fraction); higher = less inhibition
Conditions in all cases: 100 µM; incubation time: 2 h at 37 C
DNA gyrase = test system: DNA gyrase
Procedure: (§1)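 In vitro enzymatic inhibition assays (ProFoldin kits) for 12 purified essential E. coli enzymes or complexes, each treated with 218 active antibacterial compounds at 100 µM for 2 h at 37°C. Read-outs were fluorescence or absorbance (phosphate detection, dye binding), converted to activity via standard curves and expressed relative to untreated DMSO controls.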

DNA helicase = DNA helicase (UniProt P0ACB1)
Procedure: as §1

DNA ligase = DNA ligase (UniProt B1XA82)
Procedure: as §1

DNA polymerase = DNA polymerase (UniProt P10443)
Procedure: as §1

DNA primase = DNA primase (UniProt P0ABS7)
Procedure: as §1

GlmU = GlmU (UniProt A7ZTU1)
Procedure: as §1

Guanlyate kinase = Guanlyate kinase (UniProt Q0TBG1)
Procedure: as §1

MurA = MurA (UniProt Q3YX52)
Procedure: as §1

MurD = target: T1, MurD (UniProt P14900)
T1 sequence (whole entry): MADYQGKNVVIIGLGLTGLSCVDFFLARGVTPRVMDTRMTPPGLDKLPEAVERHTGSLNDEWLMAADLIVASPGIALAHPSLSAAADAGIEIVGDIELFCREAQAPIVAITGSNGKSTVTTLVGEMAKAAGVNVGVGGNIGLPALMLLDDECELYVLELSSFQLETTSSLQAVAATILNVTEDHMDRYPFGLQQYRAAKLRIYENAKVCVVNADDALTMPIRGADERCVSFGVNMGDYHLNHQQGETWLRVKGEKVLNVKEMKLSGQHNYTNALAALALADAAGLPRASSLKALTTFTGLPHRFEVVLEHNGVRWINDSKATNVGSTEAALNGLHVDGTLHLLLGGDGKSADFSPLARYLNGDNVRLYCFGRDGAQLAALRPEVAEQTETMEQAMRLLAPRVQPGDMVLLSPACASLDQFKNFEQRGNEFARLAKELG
Procedure: as §1

MurF = target: T2, MurF (UniProt P11880)
T2 sequence (whole entry): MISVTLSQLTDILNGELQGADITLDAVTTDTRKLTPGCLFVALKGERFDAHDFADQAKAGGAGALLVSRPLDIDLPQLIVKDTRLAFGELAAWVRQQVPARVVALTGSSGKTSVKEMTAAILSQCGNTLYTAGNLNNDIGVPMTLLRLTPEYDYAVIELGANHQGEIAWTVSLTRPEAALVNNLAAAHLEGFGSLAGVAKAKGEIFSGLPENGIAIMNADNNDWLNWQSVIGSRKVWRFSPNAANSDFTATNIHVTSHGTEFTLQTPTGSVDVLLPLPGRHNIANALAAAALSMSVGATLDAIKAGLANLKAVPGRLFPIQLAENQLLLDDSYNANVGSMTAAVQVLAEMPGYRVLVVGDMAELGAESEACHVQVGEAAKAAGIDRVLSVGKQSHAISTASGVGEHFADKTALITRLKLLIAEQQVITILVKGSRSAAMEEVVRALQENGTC
Procedure: as §1

RNA polymerase = test system: RNA polymerase
Procedure: as §1

Sequence of DNA ligase (B1XA82 whole entry): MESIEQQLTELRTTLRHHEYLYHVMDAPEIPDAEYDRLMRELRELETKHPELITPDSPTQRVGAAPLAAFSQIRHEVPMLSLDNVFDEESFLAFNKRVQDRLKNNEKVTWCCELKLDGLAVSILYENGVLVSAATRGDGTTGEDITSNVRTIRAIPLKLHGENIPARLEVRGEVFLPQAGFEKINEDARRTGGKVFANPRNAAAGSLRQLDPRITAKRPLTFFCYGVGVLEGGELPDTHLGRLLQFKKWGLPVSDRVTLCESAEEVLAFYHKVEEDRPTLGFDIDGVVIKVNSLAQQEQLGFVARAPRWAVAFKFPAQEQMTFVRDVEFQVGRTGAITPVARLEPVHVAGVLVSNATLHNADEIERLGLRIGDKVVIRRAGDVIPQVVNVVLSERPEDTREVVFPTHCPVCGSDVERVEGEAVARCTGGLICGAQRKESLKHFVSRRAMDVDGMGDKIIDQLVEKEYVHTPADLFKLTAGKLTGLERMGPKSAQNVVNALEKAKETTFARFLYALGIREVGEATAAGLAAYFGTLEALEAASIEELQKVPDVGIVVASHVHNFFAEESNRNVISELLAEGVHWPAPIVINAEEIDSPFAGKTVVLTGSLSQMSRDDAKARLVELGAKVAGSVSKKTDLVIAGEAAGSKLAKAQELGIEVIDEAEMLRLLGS
Sequence of GlmU (A7ZTU1 whole entry, looked up): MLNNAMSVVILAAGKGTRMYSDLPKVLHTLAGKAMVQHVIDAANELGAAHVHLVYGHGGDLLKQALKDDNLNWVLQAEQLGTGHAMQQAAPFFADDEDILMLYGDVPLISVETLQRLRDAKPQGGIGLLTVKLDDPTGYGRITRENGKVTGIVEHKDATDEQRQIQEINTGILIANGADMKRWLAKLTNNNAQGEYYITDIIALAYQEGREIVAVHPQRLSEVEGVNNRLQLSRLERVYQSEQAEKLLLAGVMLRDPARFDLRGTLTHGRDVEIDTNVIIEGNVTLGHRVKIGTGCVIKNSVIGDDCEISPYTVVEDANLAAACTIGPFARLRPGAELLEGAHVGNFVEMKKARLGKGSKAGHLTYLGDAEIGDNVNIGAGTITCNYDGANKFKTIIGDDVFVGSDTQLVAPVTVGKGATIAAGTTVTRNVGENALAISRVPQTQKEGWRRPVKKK
Sequence of DNA polymerase (P10443 whole entry): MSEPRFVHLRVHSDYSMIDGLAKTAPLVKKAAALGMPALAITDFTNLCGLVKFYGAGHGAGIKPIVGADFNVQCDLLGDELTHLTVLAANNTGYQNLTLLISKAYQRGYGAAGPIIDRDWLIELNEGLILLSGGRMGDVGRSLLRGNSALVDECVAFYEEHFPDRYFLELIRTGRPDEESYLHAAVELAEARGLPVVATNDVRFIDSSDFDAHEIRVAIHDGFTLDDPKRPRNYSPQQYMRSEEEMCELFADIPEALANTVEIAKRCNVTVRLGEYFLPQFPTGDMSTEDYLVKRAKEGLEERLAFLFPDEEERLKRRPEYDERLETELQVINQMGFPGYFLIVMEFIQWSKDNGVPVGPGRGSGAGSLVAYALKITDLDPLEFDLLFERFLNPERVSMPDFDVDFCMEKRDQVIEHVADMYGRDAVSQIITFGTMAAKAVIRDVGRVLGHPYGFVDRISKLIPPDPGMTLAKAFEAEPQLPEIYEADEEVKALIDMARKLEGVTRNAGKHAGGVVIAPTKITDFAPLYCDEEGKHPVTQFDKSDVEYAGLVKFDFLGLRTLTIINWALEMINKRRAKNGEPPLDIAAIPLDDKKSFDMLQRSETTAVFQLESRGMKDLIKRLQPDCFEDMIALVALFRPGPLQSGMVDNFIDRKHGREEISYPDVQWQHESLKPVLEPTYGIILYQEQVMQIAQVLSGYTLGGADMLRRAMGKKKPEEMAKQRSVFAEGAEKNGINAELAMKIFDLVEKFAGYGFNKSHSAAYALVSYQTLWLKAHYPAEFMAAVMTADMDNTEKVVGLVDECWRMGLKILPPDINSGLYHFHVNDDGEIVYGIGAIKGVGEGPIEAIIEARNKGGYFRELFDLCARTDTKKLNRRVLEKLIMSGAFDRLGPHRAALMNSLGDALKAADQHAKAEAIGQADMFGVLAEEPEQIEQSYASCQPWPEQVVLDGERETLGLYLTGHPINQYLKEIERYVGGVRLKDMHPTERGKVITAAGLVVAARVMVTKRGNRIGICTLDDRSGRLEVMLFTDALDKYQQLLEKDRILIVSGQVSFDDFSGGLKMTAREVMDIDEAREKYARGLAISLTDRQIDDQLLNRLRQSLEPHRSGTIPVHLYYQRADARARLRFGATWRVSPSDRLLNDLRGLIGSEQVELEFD
Sequence of MurA (Q3YX52 whole entry): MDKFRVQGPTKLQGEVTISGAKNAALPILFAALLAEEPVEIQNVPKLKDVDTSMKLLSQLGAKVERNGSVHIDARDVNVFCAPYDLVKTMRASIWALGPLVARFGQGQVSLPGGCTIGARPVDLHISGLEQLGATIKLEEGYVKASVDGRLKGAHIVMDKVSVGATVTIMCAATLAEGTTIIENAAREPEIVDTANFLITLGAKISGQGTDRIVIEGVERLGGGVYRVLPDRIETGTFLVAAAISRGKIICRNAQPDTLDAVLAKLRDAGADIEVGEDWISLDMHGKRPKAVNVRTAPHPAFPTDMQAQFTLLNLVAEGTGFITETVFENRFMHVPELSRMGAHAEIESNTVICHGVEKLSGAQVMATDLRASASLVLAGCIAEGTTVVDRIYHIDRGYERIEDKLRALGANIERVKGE
Sequence of DNA primase (P0ABS7 whole entry): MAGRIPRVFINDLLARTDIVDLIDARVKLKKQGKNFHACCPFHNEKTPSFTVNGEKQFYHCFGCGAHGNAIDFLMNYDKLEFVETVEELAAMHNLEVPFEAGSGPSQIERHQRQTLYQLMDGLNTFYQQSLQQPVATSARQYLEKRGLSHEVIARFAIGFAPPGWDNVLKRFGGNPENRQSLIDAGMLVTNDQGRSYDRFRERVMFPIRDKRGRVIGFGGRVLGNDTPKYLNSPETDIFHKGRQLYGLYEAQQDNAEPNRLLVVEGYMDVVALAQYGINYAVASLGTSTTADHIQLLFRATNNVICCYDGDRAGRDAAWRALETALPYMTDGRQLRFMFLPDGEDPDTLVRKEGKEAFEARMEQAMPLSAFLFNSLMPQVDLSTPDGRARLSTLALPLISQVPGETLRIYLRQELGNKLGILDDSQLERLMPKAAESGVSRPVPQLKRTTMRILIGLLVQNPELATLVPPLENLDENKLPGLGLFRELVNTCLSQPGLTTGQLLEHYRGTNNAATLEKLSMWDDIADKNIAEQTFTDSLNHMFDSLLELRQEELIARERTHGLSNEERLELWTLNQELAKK
Sequence of DNA helicase (P0ACB1 whole entry): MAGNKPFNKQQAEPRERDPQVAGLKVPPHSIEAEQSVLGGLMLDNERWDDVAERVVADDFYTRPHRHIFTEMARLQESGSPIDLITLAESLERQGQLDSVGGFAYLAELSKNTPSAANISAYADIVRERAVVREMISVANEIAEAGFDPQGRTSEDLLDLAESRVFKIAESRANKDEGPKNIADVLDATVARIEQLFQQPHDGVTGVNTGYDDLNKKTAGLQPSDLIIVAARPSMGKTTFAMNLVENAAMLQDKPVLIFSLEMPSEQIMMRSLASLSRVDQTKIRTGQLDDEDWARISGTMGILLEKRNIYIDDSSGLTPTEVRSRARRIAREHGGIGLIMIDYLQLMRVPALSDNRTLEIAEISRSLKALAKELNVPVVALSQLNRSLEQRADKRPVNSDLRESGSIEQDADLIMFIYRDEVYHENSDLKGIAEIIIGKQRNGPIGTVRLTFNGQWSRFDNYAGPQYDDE
Sequence of Guanlyate kinase (Q0TBG1 whole entry): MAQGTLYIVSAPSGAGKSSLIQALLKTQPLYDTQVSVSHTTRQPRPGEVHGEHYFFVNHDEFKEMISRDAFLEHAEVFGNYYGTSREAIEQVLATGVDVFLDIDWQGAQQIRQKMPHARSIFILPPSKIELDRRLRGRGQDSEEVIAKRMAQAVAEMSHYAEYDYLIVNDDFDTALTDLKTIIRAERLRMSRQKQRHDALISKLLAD

| Compound | relative enzymatic activity (DNA gyrase) | relative enzymatic activity (DNA helicase) | relative enzymatic activity (DNA ligase) | relative enzymatic activity (DNA polymerase) | relative enzymatic activity (DNA primase) | relative enzymatic activity (GlmU) | relative enzymatic activity (Guanlyate kinase) | relative enzymatic activity (MurA) | relative enzymatic activity (MurD) | relative enzymatic activity (MurF) | relative enzymatic activity (RNA polymerase) |
| --- | --- | --- | --- | --- | --- | --- | --- | --- | --- | --- | --- |
| O=c1[nH]cc(F)c(=O)[nH]1 | 0.73 ± 0.39 | 0.568 ± 0.12 | 0.9871 ± 0.0093 | 0.593 ± 0.47 | 0.852 ± 0.023 | 0.981 ± 0.051 | 0.86 ± 0.071 | 0.673 ± 0.18 | 0.572 ± 0.36 | 0.972 ± 0.2 | 0.688 ± 0.065 |
| N[C@@H]1CN(c2c(F)cc3c(=O)c(C(=O)O)cn([C@@H]4C[C@@H]4F)c3c2Cl)CC12CC2 | 0.186 ± 0.26 | 0.435 ± 0.025 | 0.852 ± 0.06 | 1.1 ± 0.085 | 0.84 ± 0.012 | 0.987 ± 0.012 | 1 ± 0.11 | 0.524 ± 0.094 | 0.591 ± 0.41 | 1.31 ± 0.28 | 0.979 ± 0.15 |
| O=c1[nH]c(=O)n([C@@H]2C[C@@H](O)[C@@H](CO)O2)cc1F | 1.07 ± 0.043 | 0.591 ± 0.15 | 0.947 ± 0.062 | 0.708 ± 0.44 | 0.873 ± 0.022 | 1.03 ± 0.065 | 0.967 ± 0.1 | 0.74 ± 0.18 | 0.604 ± 0.39 | 1.01 ± 0.22 | 0.834 ± 0.019 |
| NC[C@H]1OB(O)c2c(OCCCO)cccc21 | 0.84 ± 0.32 | 0.308 ± 0.43 | 0.887 ± 0.13 | 1.08 ± 0.082 | 0.8235 ± 0.0023 | 0.922 ± 0.11 | 0.991 ± 0.1 | 0.709 ± 0.16 | 0.564 ± 0.35 | 1.17 ± 0.024 | 0.871 ± 0.073 |
| CN(C)CCOC(c1ccccc1)c1ccccc1.Cn1c(=O)c2[nH]c(Cl)nc2n(C)c1=O | 0.811 ± 0.45 | 0.604 ± 0.17 | 1.01 ± 0.12 | 1.32 ± 0.34 | 0.75 ± 0.22 | 0.939 ± 0.018 | 1.05 ± 0.066 | 0.697 ± 0.022 | 0.596 ± 0.39 | 0.534 ± 0.75 | 0.923 ± 0.069 |
| O=C1CN(N=Cc2ccc([N+](=O)[O-])o2)C(=O)N1 | 1.07 ± 0.045 | 0.467 ± 0.062 | 1.42 ± 0.59 | 1.32 ± 0.47 | 0.655 ± 0.11 | 0.964 ± 0.044 | 0.855 ± 0.027 | 0.649 ± 0.061 | 0.593 ± 0.41 | 0.96 ± 0.23 | 0.815 ± 0.028 |
| CCN1CCN(C(=O)NC(C(=O)NC2C(=O)N3C2SC(C)(C)C3C(=O)[O-])c2ccccc2)C(=O)C1=O.[Na+] (centres undefined) | 0.801 ± 0.4 | 0.634 ± 0.2 | 1.1 ± 0.11 | 1.32 ± 0.43 | 0.757 ± 0.24 | 0.886 ± 0.12 | 0.965 ± 0.12 | 0.612 ± 0.16 | 0.587 ± 0.41 | 0.938 ± 0.29 | 0.916 ± 0.077 |
| CS(=O)(=O)c1ccc(C(O)C(CF)NC(=O)C(Cl)Cl)cc1 (centres undefined) | 0.854 ± 0.44 | 0.577 ± 0.2 | 1.21 ± 0.24 | 1.29 ± 0.35 | 0.8787 ± 0.0014 | 0.977 ± 0.042 | 0.976 ± 0.14 | 0.796 ± 0.099 | 0.575 ± 0.38 | 0.945 ± 0.21 | 0.916 ± 0.026 |
| CO/N=C1\CN(c2nc3c(cc2F)c(=O)c(C(=O)O)cn3C2CC2)C[C@@H]1CN | 0.0916 ± 0.13 | 0.4747 ± 0.0033 | 0.891 ± 0.14 | 0.53 ± 0.72 | 0.751 ± 0.05 | 0.979 ± 0.019 | 0.738 ± 0.26 | 0.631 ± 0.21 | 0.572 ± 0.38 | 0.964 ± 0.17 | 0.807 ± 0.074 |
| CCn1cc(C(=O)O)c(=O)c2cnc(N3CCNCC3)nc21 | 0.262 ± 0.12 | 0.533 ± 0.057 | 0.92 ± 0.084 | 1.16 ± 0.2 | 0.876 ± 0.015 | 0.94 ± 0.024 | 0.891 ± 0.16 | 0.865 ± 0.047 | 0.583 ± 0.38 | 1.136 ± 0.011 | 0.83 ± 0.027 |
| NC[C@H]1O[C@H](O[C@H]2[C@H](O)[C@@H](O[C@H]3O[C@H](CO)[C@@H](O)[C@H](N)[C@H]3O)[C@H](N)C[C@@H]2N)[C@H](N)[C@@H](O)[C@@H]1O | 0.315 ± 0.23 | 0.151 ± 0.041 | 0.868 ± 0.093 | 0.916 ± 0.35 | 0.46 ± 0.095 | 0.992 ± 0.076 | 0.3862 ± 0.0032 | 0.686 ± 0.15 | 0.605 ± 0.41 | 0.975 ± 0.24 | 0.781 ± 0.22 |
| COC1C=COC2(C)Oc3c(C)c(O)c4c(O)c(c5c(nc6cc(C)ccn65)c4c3C2=O)NC(=O)C(C)=CC=CC(C)C(O)C(C)C(O)C(C)C(OC(C)=O)C1C (centres undefined) | 0.733 ± 0.23 | 0.703 ± 0.32 | 1.12 ± 0.24 | 1.11 ± 0.24 | 0.8 ± 0.047 | 0.746 ± 0.032 | 0.583 ± 0.0086 | 0.423 ± 0.046 | 0.417 ± 0.28 | 0.788 ± 0.15 | 0.106 ± 0.0026 |
| CCn1cc(C(=O)O)c(=O)c2cc(F)c(N3CCNCC3)cc21 | 0.00604 ± 0.0086 | 0.468 ± 0.034 | 0.906 ± 0.16 | 1.37 ± 0.53 | 0.659 ± 0.12 | 1.01 ± 0.015 | 1.01 ± 0.11 | 0.799 ± 0.017 | 0.573 ± 0.36 | 0.977 ± 0.21 | 0.849 ± 0.075 |
| Cc1cc(C2CCCCC2)n(O)c(=O)c1.NCCO | 1.114 ± 0.0086 | 0.546 ± 0.12 | 1.28 ± 0.12 | 1.29 ± 0.34 | 0.751 ± 0.22 | 1.12 ± 0.0031 | 1.05 ± 0.04 | 0.975 ± 0.045 | 0.678 ± 0.45 | 1.02 ± 0.2 | 0.8877 ± 0.0077 |
